Source: PubChem BioAssay (NCATS)
The source made the active and inactive calls. Calls follow the shape of the dose curve; as a rule, active = well fitted curve in the direction sought with a large enough effect; inactive = no such curve, though single readings can be large or run the other way.

Each molecule was assayed against Alpha-galactosidase (Coffea arabica) (UniProt Q42656) (assay: Counterscreen for Glucocerebrosidase Inhibitors: qHTS Assay for Coffee Bean alpha-Galactosidase at pH 5.9 (AID 998)). Conditions: coffee bean alpha-galactosidase enzyme assay; series mostly up to 76.9 µM.
Procedure, shortened: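 Green coffee bean enzyme (2 nM) with 4-methylumbelliferyl alpha-D-galactopyranoside (80 uM) in 50 mM citric acid, 0.005% Tween-20, pH 5.9, 20 min at room temperature; compounds 0.7 nM–77 uM. Stopped at pH 10, fluorescence Ex365/Em440; Hill-fit AC50.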

Chain of Alpha-galactosidase (Coffea arabica) (Q42656 whole entry, looked up): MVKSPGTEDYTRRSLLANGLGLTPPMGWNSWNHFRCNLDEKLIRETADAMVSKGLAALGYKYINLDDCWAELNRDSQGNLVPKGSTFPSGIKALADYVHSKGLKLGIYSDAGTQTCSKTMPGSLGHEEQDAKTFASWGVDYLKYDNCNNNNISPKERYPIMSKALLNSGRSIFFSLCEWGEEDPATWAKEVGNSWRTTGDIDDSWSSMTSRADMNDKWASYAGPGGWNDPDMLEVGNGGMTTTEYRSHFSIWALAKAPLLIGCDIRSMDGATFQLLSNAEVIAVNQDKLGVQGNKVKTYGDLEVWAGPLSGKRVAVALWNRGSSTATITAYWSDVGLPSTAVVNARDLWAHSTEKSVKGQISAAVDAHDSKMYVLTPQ

Row | Structure (SMILES) | outcome
1 | CN1C(C)(C)CCCC1(C)C | inactive
2 | Nc1ccc(S(=O)(=O)Nc2ccnn2-c2ccccc2)cc1 | inactive
3 | CN1C(C(=O)Nc2ccccn2)=C(O)c2ccccc2S1(=O)=O | inactive
4 | NC(=O)c1cnccn1 | inactive
5 | COc1cc(NS(C)(=O)=O)ccc1Nc1c2ccccc2nc2ccccc12 | inactive
6 | CN=C(NC#N)NCCSCc1nc[nH]c1C | inactive
7 | Cc1cnc(NC(=O)C2=C(O)c3ccccc3S(=O)(=O)N2C)s1 | inactive
8 | CC(C)NNC(=O)c1ccncc1 | inactive
9 | NCCCNCCSP(=O)(O)O | inactive
10 | CN1CCN(CCC=C2c3ccccc3Sc3ccc(S(=O)(=O)N(C)C)cc32)CC1 | inactive
11 | C1COC(NC(C2CC2)C2CC2)=N1 | inactive
12 | C[N+](C)(C)CCOC(N)=O | inactive
13 | CCn1nc(C(=O)O)c(=O)c2cc3c(cc21)OCO3 | inactive
14 | NC(=O)N1c2ccccc2C=Cc2ccccc21 | inactive
15 | CCN(CC)CCNC(=O)c1ccc(N)cc1 | inactive
16 | CC(=O)OCC(=O)[C@@]1(O)CC[C@H]2[C@@H]3CCC4=CC(=O)CC[C@]4(C)[C@H]3C(=O)C[C@@]21C | inactive
17 | Cc1nc2ccccn2c(=O)c1CCN1CCC(C(=O)c2ccc(F)cc2)CC1 | inactive
18 | Nc1nc2ccc(OC(F)(F)F)cc2s1 | inactive

Row | Structure (SMILES) | outcome
19 | Nc1cc(=O)[nH]c(N)n1 | inactive
20 | CC(=O)c1ccc(S(=O)(=O)NC(=O)NC2CCCCC2)cc1 | inactive
21 | CCCCCCCCCCCCCCCC(=O)NCCO | inactive
22 | N[C@@H](COP(=O)(O)O)C(=O)O | inactive
23 | CNCCCC12CCC(c3ccccc31)c1ccccc12 | inactive
24 | CCN(CC)C(=O)c1ccc(O)c(OC)c1 | inactive
25 | NC(N)=NC(=O)Cc1c(Cl)cccc1Cl | inactive
26 | O=c1c(-c2ccc(O)cc2)coc2cc(O)cc(O)c12 | inactive
27 | NC1CCN(c2cccc(Cl)n2)CC1 | inactive
28 | COc1ccc2cc([C@H](C)C(=O)O)ccc2c1 | inactive
29 | CCO/C([O-])=N/c1c[n+](N2CCOCC2)no1 | inactive
30 | O=c1[nH]cnc2[nH]ncc12 | inactive
31 | CCOC(=O)c1cnc2c(cnn2CC)c1NN=C(C)C | inactive
32 | Cc1ccc(Cl)c(Nc2ccccc2C(=O)O)c1Cl | inactive
33 | CCN(CC)CCOC(=O)c1ccc(N)cc1 | inactive
34 | NCCS(=O)(=O)O | inactive
35 | CC(C)Cc1ccc(C(C)C(=O)O)cc1 (stereo unspecified) | inactive
36 | C[C@H](CS)C(=O)N1CCC[C@H]1C(=O)O | inactive
